From PubChem BioAssay AID1117319 (Southern Research Institute, 2015)
Where “and” joins values, the source holds several entries; their conditions need not be identical. Equal entries are not always repeated. Hit rate of the full screen: of about 260,000 compounds, about 1,500 (0.58%) were called active. About 5% were inconclusive and are not listed.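 Rule for the calls: active = inhibition above a set limit at one or more doses, reproduced on every date tested; inconclusive = results disagree between test dates, or hit never tested in dose response; inactive = the rest.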 A selection follows. Entries with a potency or affinity are not part of this list.

What follows are compounds tested against Virion infectivity factor (Human immunodeficiency virus type 1 group M subtype B (isolate BH10)) + Virion infectivity factor (Human immunodeficiency virus type 1 group M subtype B (isolate BRU/LAI)) + Virion infectivity factor (Human immunodeficiency virus type 1 group M subtype B (isolate PCV12)) + Virion infectivity factor (Human immunodeficiency virus type 1 group M subtype B (isolate HXB2)) + DNA dC->dU-editing enzyme APOBEC-3G (Homo sapiens) (UniProt P69720+P69721+P69722+P69723+Q9HC16) (assay: HIV-1 Vif–A3G interaction blockers – biochemical, TR-FRET, GST-Vif 1-94, biotin-A3G peptide, dose response retest, primary screen (AID 1117319;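 note: Vif residues 1-94 fused to GST binding biotinylated APOBEC3G peptide 110-148; 0% = full assay without inhibitor and 100% = GST in place of GST-Vif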)). Conditions: TR-FRET GST-Vif / biotin-A3G peptide binding; hits give high values.

inhibition, inactive:
CCNc1nc(NCC)nc(SCC(C)=O)n1 1.47%
O=C(CCc1c[nH]c2ccccc12)NCc1ccco1 14.9%
O=C(Cc1c[nH]c2ccccc12)NCc1ccco1 -2.84%
NS(=O)(=O)c1ccc(CNC(=O)c2ccc(S(=O)(=O)NCc3ccco3)cc2)cc1 -7.37%
O=C(NCc1ccccc1F)c1ccc(S(=O)(=O)NCc2ccco2)cc1 1.91%
O=C(NCCc1ccccc1)c1nc2ncccn2n1 8.66%
COc1ccc(NC(=O)CCNS(=O)(=O)c2cccc3nonc23)cc1Cl 7.84%
COc1ccc(/C=C(/CC(=O)NCc2ccc(Cl)cc2)c2nc3ccccc3s2)cc1 2.71%
COc1ccccc1/C=C(/CC(=O)NCc1ccc(F)cc1)c1nc2ccccc2s1 -7%
COc1ccc(Cl)cc1C(=O)Nc1ccccc1N1CCN(C)CC1 1.41%
O=C(Nc1ccc(C(=O)O)cc1)/C(=C\c1ccco1)NC(=O)c1ccccc1 26.2%
COC(=O)/C(=C/c1ccco1)NC(=O)c1ccccc1 11.2%
Fc1ccc(-c2cc(C(F)(F)F)nc(-n3cccn3)n2)cc1 21.7%
CCc1ccc2[nH]c(=O)c(C(c3nnnn3CCOC)N3CCN(c4ccc(F)cc4)CC3)cc2c1 (configuration not stated) 9.01% and 16.1%
CCc1ccc2[nH]c(=O)c(C(c3nnnn3CCOC)N3CCN(c4ccccc4)CC3)cc2c1 (configuration not stated) 9.41% and 22.6%
Cc1ccc(SCC(=O)NNC(=O)CCS(=O)(=O)c2ccc(C)cc2)cc1 -4.89%
CCOCCCNC(=O)c1ccccc1Br 79.3%
CCCNC(=O)c1ccccc1C(=O)NCCC -3.84%
Cc1nn(-c2ccccc2)c(C)c1C1C(C#N)=C(N)Oc2n[nH]c(C)c21 (configuration not stated) -0.66%
CCCCC(=O)Nc1cccc(-c2csc(-c3ccccc3)n2)c1 -12.6%
O/N=C1\CC(O)Cc2nonc21 (configuration not stated) -4.67%
CCCC(c1nnnn1CC(=O)OCC)N(Cc1cc2ccc(C)cc2[nH]c1=O)C1CCCC1 (configuration not stated) 4.45% and 9.64%
CCCC(c1nnnn1CC(=O)OCC)N(Cc1cc2c(C)cc(C)cc2[nH]c1=O)C1CCCC1 (configuration not stated) 68.5%
O=C(Nc1ncn[nH]1)c1ccccc1O -9.78%
COc1ccc(N2C(=O)C3C4C=CC(C4)C3C2=O)c(OC)c1 (configuration not stated) 1.91%
COc1ccc(NC(=O)CN2CCN(c3ccccc3F)CC2)cc1 8.91%
COC(=O)c1ccc(CN(C(=O)N2CCN(C)CC2)S(=O)(=O)c2ccc(C)cc2)cc1 2.32%
O=C(CSc1nc(-c2ccco2)cc(C(F)(F)F)n1)N1CCCc2ccccc21 -15.3% and -9.35%
CN1CCN(C(=O)CSc2nc(-c3ccco3)cc(C(F)(F)F)n2)CC1 -4.57%
O=C(Nc1ccc(F)cc1)C(=O)C1C(=O)Nc2ccccc21 (configuration not stated) -6.37%
CCOC(=O)C1=C(O)/C(=C\c2cccs2)N=C1C 15.1%
Cc1ccc(NC(=O)C(=O)NCc2ccc(/C=C(/C#N)C(=O)NCc3cccnc3)o2)cc1 7.86%
O=C(NCc1ccc(/C=c2\sc3n(c2=O)CCN=3)o1)C(=O)Nc1ccccc1 -17%
Cc1ccc(NC(=O)C(=O)NCc2ccc(/C=N/NC(=O)c3c(C)nc4cc(C)ccn34)o2)cc1 19.2%
CCOC(=O)C1=C(O)/C(=C\c2sccc2C)N=C1C 0.95%
CCOC(=O)c1ccc(NC(=O)C(=O)NCc2ccc(/C=C(/C#N)C(=O)NCCOC)o2)cc1 -2.3%
Cc1ccc(NC(=O)C(=O)NCc2ccc(/C=N/NC(=O)c3c(C)nc4ccccn34)o2)cc1 26.2%
COC(=O)C1=C(O)/C(=C\c2ccc(OCC(=O)Nc3ccccc3)cc2)N=C1C -9.89%
O=C(COC(=O)/C=C/c1cccc(Br)c1)NCCC1=CCCCC1 12.4%
Cc1cc(C(=O)N2CCN(c3ccccc3Cl)CC2)c(C)o1 3.3%
C=CCNc1nc(-c2ccc(OC)cc2OC)cs1 -8.96%
COc1cc(NC(=O)COc2ccc(Cl)cc2)ccc1NC(=O)C(C)C 1.28%
CCCSc1cc(N)cc([N+](=O)[O-])c1 -12.3%
CCN(CC)CCN(C(=O)CCS(=O)(=O)c1ccccc1)c1nc2cc(C)cc(C)c2s1 7.31%
O=C(CSc1ncn[nH]1)Nc1ccc2c(c1)CCC2 -3.75%
N#Cc1ccc(/C=N/NC(=S)Nc2ccc(S(=O)(=O)N3CCOCC3)cc2)cc1 27.6%
O=S(=O)(c1ccc(NC(=S)N/N=C/c2ccc(N3CCOCC3)cc2)cc1)N1CCOCC1 0.51%
CCCOc1ccc(/C=N/NC(=S)Nc2ccccc2[N+](=O)[O-])c(O)c1 5.31%
O=[N+]([O-])c1cc(/C=N/NC(=S)Nc2ccccc2Cl)ccc1Cl 8.67%
CCOc1ccc(/C=N/NC(=O)C(OC)c2ccccc2)cc1 (configuration not stated) -8.04%
Cc1nnc(N(C)C(=O)c2cccnc2)s1 -3.79%
COc1ccc(/C=N/NC(=O)c2ccccc2)cc1CN1CCN(c2ccc(F)cc2)CC1 1.7%
COc1ccc(/C=N\NC(=O)c2cccc([N+](=O)[O-])c2)cc1Cn1cc([N+](=O)[O-])cn1 9.14%
COc1cc(C(=O)N/N=C/c2ccc(OC)c(CN3CCN(c4ccc(F)cc4)CC3)c2)ccc1O -4.76%
COc1ccc(/C=N/NC(=O)c2ccccc2O)cc1Cn1cc([N+](=O)[O-])cn1 22.8%
CC(=O)Oc1cc2c(cc1OC(C)=O)C(=O)CCCC2 -3.59%
CCc1cccc2c(C(=O)CSc3nncn3C)c[nH]c12 3.36%
